# aDG glyco act: alpha-DG glycosylation activation | activation, % at 10 µM | Pro5-aDG cells, alpha-DG glycosylation AlphaScreen (IIH6); 0% Pro5, 100% B10-LARGE cell signal | AID 624168 | actives 0.22% (n = 360,000);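 active = activation of at least 8% versus controls, or a plate z-score of at least 8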;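 note: Pro5 are CHO cells carrying HIG-tagged alpha-DG that lacks glycosylation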
# CRFBP-R2 block: CRF-BP/CRF-R2 complex antagonism; AID 588475; actives 0.59% (n = 350,000); inhibition, % at 11.8 µM; HEK293 CRF-R2/CRF-BP, CRF-induced calcium fluorescence;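 active = inhibition of the ligand-induced calcium signal above about 50% at the single tested concentration, limit read from the data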
# FAS-TE inh: blocks the thioesterase domain of human fatty acid synthase; P49327; recombinant FAS-TE, OMFH fluorogenic substrate, fluorescence endpoint; inhibition, % at 15 µM; actives 0.67% (n = 360,000); AID 602261;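 active = compounds whose normalised, plate-corrected inhibition of enzyme fluorescence in the single-dose primary screen is 50% or more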;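 note: 0% = DMSO with enzyme and 100% = substrate without enzyme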
# Cardio protect: protects H9c2 cardiomyocytes from peroxide injury. protection from H2O2 cell death, % at 20 µM. H2O2 injury protection, ATPLite, 2 h. actives 0.63% (n = 360,000);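 active = compounds giving at least 50% protection of heart cells from peroxide-induced death in the single-dose screen, raw or plate-pattern-corrected value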;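 note: 0% = DMSO wells with peroxide and 100% = DMSO wells without peroxide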
# CRFBP-R2 agonist: agonists of human CRF-binding protein/CRF-R2 receptor complex | actives 0.46% (n = 350,000) | HEK293 CRF-R2/CRF-BP, calcium dye fluorescence (FLIPR); percent of saturating CRF peptide response | activation, % at 13.2 µM;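 active = activation of at least 50%, plus an integration ratio under a set limit after plate pattern correction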;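 note: plate controls were neutral control wells without compound for no effect and CRF at EC100 for full effect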
# PfGluPho inh: PfG6PD (Plasmodium falciparum) enzyme inhibition; PfGluPho enzyme, NADPH resazurin-diaphorase fluorescence; inhibition, % at 20 µM; actives 0.78% (n = 350,000); AID 504690;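 active = inhibition reaching at least a set limit at 20 µM in the primary screen, cut at about 59% in these data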;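 note: 0% = DMSO wells with substrate and 100% = DMSO wells lacking glucose-6-phosphate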
# PfG6PD confirm: PfG6PD inhibition, single-dose confirmed; shares compounds with PfGluPho inh; recombinant PfGluPho, NADPH-diaphorase-resazurin fluorescence; inhibition, % at 20 µM; actives 34% (n = 2,400);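 active = inhibition of at least 50% at 20 µM in any single replicate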;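 note: 0% = DMSO with substrate and 100% = DMSO lacking glucose-6-phosphate substrate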
# Diaph ctr 10uM: counter-screen for P. falciparum G6PD inhibitors: diaphorase inhibitors, oxidizers; shares compounds with PfGluPho inh; diaphorase-coupled resazurin reduction, fluorescence, NADPH 10 uM; inhibition, % at 20 µM; actives 39% (n = 820);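 active = average inhibition reaching 50% or more with the compound at 20 µM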;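 note: resorufin red fluorescence formed as diaphorase reduces resazurin using NADPH; 0% = DMSO with enzyme and 100% = DMSO without enzyme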
# Diaph ctr 30uM: counter-screen for P. falciparum G6PD inhibitors: diaphorase inhibitors, oxidizers | shares compounds with PfGluPho inh | Diaphorase/resazurin coupled assay, resorufin fluorescence, 30 uM NADPH | inhibition, % at 20 µM | actives 29% (n = 820) | AID 504863;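 active = inhibition averaging 50% or more, tested at 20 µM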;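 note: 0% = DMSO with enzyme and 100% = DMSO wells lacking diaphorase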
# Numbers without * were called inactive; . = no result given. Compounds with a hit are over-represented: about 3.2% of the library has one in this group of screens.
SMILES,aDG glyco act,CRFBP-R2 block,FAS-TE inh,Cardio protect,CRFBP-R2 agonist,PfGluPho inh,PfG6PD confirm,others
CN1CCSc2ccc(C(=O)NCc3cccc(F)c3)cc21,-0.4,-27.2,5.9,-9.3,-0.2,68.8*,-20.3,
O=C(CSc1cn(CCNC(=O)c2c(F)cccc2F)c2ccccc12)NCC1CCCO1 (stereo unspecified),0.6,5.5,-5.3,-1.2,0.7,10.4,.,
Cc1cc(C)c2c(=O)n(CC(=O)Nc3ccc(Br)c(C)c3)sc2n1,0.0,-15.2,-3.5,-28.1,13.3,111.6*,79.9*,Diaph ctr 10uM=-7.1;Diaph ctr 30uM=-13.9
COC(=O)c1ccc(CCc2cc(O)c(Br)cc2O)cc1,0.5,22.4,9.6,-19.7,-5.7,119.2*,19.0,
COC(=O)C[C@@H]1CC[C@@H](NC(C)=O)[C@@H](CO)O1,-0.2,.,.,.,.,.,.,
COc1cc(NCc2ccccc2O)c2ncccc2c1,0.1,5.2,-4.4,-0.5,-0.4,64.6*,55.7*,Diaph ctr 10uM=-1.9;Diaph ctr 30uM=-7.3
O=C(NCCc1ccc([N+](=O)[O-])cc1)c1ccccc1,0.0,-2.2,2.3,0.6,-2.6,-3.0,.,
Cc1cc(O)c(C(C)C)cc1N=Cc1ccc(N(C)C)cc1,0.6,-12.2,-2.0,-3.0,-2.0,105.9*,83.3*,Diaph ctr 10uM=86.8*;Diaph ctr 30uM=43.2
Cc1ccccc1NC1=C/C(=N\S(=O)(=O)c2ccc(C(=O)O)cc2)c2ccccc2C1=O,0.5,0.4,4.8,-12.6,-0.3,78.5*,61.4*,Diaph ctr 10uM=59.4*;Diaph ctr 30uM=51.5*
O=C(Nc1ccccc1)c1nnsc1S(=O)c1ccc(Cl)cc1 (stereo unspecified),-0.9,-47.1,41.0,-31.4,10.5,63.6*,17.6,
COc1ccc(Cl)cc1NC(=O)CN(C(=O)c1ccco1)C1CCCCC1,0.1,-26.8,28.7,2.9,-1.1,62.6*,31.2,
Cc1nc(N2CCN(C(=O)c3ccco3)CC2)c2oc3ccccc3c2n1,0.1,18.9,-6.0,14.9,-1.7,-3.0,.,
O=C(COc1cccnc1[N+](=O)[O-])Nc1ccc2c(c1)OC(F)(F)O2,0.0,-16.5,35.6,-7.9,2.4,0.2,.,
O=S(=O)(NCC1(N2CCOCC2)CCCCC1)c1ccccc1Cl,0.0,2.3,3.8,4.3,0.1,-6.2,.,
COc1ccc(C(=O)CSc2nccn2C)c(OC)c1,-0.1,18.8,-4.1,6.0,-0.6,-4.8,.,
Oc1ccc(Nc2ccc3ccccc3c2)cc1,0.4,-3.6,5.9,-12.9,-0.8,63.1*,29.4,
CCN(CC)C(=O)c1sc2nc(N3CCOCC3)c3c(c2c1N)CCCC3,0.3,-14.3,2.4,4.1,1.1,76.3*,9.8,
COc1ccc(-c2cn3c4c(sc3n2)CCCC4)cc1,0.5,7.0,14.5,-21.5,-0.1,93.3*,45.2,
COc1cc(/C=C2\SC(=S)N(CCC(=O)Nc3ccccc3)C2=O)cc(OC)c1OC,0.7,-2.8,-6.1,10.0,8.7,1.6,.,
O=c1[nH]c2ccc(NS(=O)(=O)c3ccc(F)c(Cl)c3)cc2[nH]1,-0.2,-22.5,-4.1,2.0,1.0,63.4*,15.5,
COc1ccccc1Nc1cc(C)nc(Nc2ccccc2OC)n1,0.3,-10.4,12.4,-6.5,1.4,18.8,.,
COc1cc(C(=O)O/N=C2\C=CC(=O)C=C2C)cc(OC)c1OC,-0.6,-14.6,15.3,5.1,-0.9,67.5*,62.5*,Diaph ctr 10uM=27.1;Diaph ctr 30uM=14.7
COc1cccc2c(SCC(=O)N/N=C/c3ccccc3)cc(C)nc12,0.3,-41.5,-7.4,-2.3,1.1,2.2,.,
O=S(=O)(c1ccc(F)cc1)N1CCC2(CC1)OCCN2S(=O)(=O)c1cccs1,0.2,-5.7,18.2,-0.7,1.9,14.0,.,
CCN(CC)C(=O)CSc1nc2cc3c(cc2c(=O)n1CCCCCC(=O)NCc1ccc(OC)cc1)OCO3,0.2,21.0,6.6,23.6,-0.9,-4.0,.,
SMILES,aDG glyco act,CRFBP-R2 block,FAS-TE inh,Cardio protect,CRFBP-R2 agonist,PfGluPho inh,PfG6PD confirm,others
CNC(=O)CN(c1cc([N+](=O)[O-])ccc1OC)S(C)(=O)=O,-0.3,18.8,-8.1,13.8,-4.2,-15.5,.,
Cc1ccc(Nc2n[nH]c(=S)s2)cc1F,0.1,-16.9,-1.5,0.1,-5.5,72.2*,23.4,
Cc1ccn2cc(-c3cnoc3C)nc2c1,-0.1,4.2,-4.1,8.6,-0.7,16.6,.,
COc1cc(CNc2ccc(O)cc2)cc(Br)c1OCc1ccccc1F,2.4,-13.2,9.6,-21.1,2.0,60.2*,16.0,
O=C(CSc1nc2ccccc2n1CC(=O)N1CCOCC1)N1CCCC1,2.0,26.9,-5.8,0.0,-0.5,10.0,.,
Cc1ccc(C2(C)NC(=O)N(CC(=O)NCCN3C(=O)S/C(=C\c4cccnc4)C3=O)C2=O)cc1 (stereo unspecified),-0.2,-0.2,-4.6,10.3,4.6,-12.3,.,
CCn1c2ccccc2c2nc3cc(S(=O)(=O)N4CCOCC4)ccc3nc21,-0.1,-7.4,13.7,-0.1,12.4,100.3*,60.9*,Diaph ctr 10uM=-9.4;Diaph ctr 30uM=2.9
COc1cccc(/C=N/NC(=O)CCCc2ccc(OC)c(C)c2)c1,0.7,-17.5,7.2,-6.1,-3.3,77.3*,23.4,
Cc1cccc2cc(/C=N/NC(=O)c3ccncc3)c(Cl)nc12,0.1,-8.1,1.7,12.7,-2.6,6.7,.,
Oc1ccc(N2CCN(C(=S)NCCc3ccccc3)CC2)cc1,-0.2,-23.4,1.2,-3.5,-1.8,67.2*,10.6,
O=S(=O)(c1cccs1)N1CN(Cc2cccs2)c2nc3ccccc3nc21,0.1,15.7,1.2,-15.7,1.4,68.7*,35.1,
CCNC(=S)N/N=C/c1cccc(OCc2c(F)cccc2Cl)c1,0.6,-26.8,18.6,-12.2,2.7,59.9*,-22.0,
Cc1cccc(C(=O)Nc2sc3c(c2C(=O)O)CCC3)c1,0.1,6.2,-2.4,-2.3,-1.2,59.5*,18.5,
O=C(Cn1sc2ccccc2c1=O)NC12CC3CC(CC(C3)C1)C2,-0.5,-0.8,-13.1,-34.6,-0.6,124.7*,106.2*,Diaph ctr 10uM=-20.1;Diaph ctr 30uM=-21.8
CC(=NNC(=S)N1CCN(c2ccccn2)CC1)c1nccs1,-0.9,-3.0,-1.8,49.4,-3.1,92.8*,57.0*,Diaph ctr 10uM=-3.1;Diaph ctr 30uM=4.4
COc1ccc(CN(C)C(=O)COC(=O)c2c(-c3ccccc3Cl)noc2C)cc1,-0.1,7.1,18.9,12.0,-0.2,3.0,.,
O=C(Nc1ccccn1)c1sc2cc([N+](=O)[O-])ccc2c1Cl,0.4,3.0,1.2,-4.2,-0.9,70.2*,61.0*,Diaph ctr 10uM=-14.9;Diaph ctr 30uM=-18.0
